Where “and” joins values, the source holds several entries; their conditions need not be identical. Equal entries are not always repeated. Records with an inconclusive call do not appear. A call without a number means that no potency is given here. Where a structure was tested more than once in an assay, its records may differ in their call. Calls of active or inactive are those of the source. The call rests on the fitted dose curve; in most records, active means well fitted curve in the direction sought with a large enough effect; inconclusive means small, poorly fitted or top-dose-only effect, or another doubt; inactive means no such curve, though single readings can be large; an effect the other way counts as inactive or inconclusive. Non-standard residues stand in square brackets, D forms with d. Residues, ends and D or L forms follow the SMILES beside them. *: point of attachment. Sta = CC(C)C[C@H](N)[C@@H](O)CC(=O)O; Isovaleryl = CC(C)CC(=O)*
Columns and labels:
[1] = NS1 protein of Zika virus - qHTS assay to identify small molecule inhibitors in human HEK 293 cells (AID 1347053); further: nearly all actives have a fitted effect of over 55% in size; further: potency means the concentration at half of the fitted maximal effect
Summary of the method: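 Following 20 h seeding, HEK 293 cells took compound, then 1 h later ZIKV MR766 (MOI = 0.5). Incubation ran 24 h at 37 C before TR-FRET detection of NS1; a drop in signal indicates inhibition.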

[2] = qHTS of pediatric cancer cell lines to identify multiple opportunities for drug repurposing: Primary screen for TC32 cells (AID 1347089); further: nearly all actives have a fitted effect of over 60% in size; further: potency means the concentration at half of the fitted maximal effect
Summary of the method: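 A viability screen of TC32 cells was run over 48 h, with primary MIPE doses spanning 0.78 nM–46 µM and NPC doses 0.59 nM–46 µM. ATP luminescence (CellTiter-Glo) served as the read-out.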

[3] = qHTS of pediatric cancer cell lines to identify multiple opportunities for drug repurposing: Primary screen for DAOY cells (AID 1347090); further: nearly all actives have a fitted effect of over 55% in size; further: potency means the concentration at half of the fitted maximal effect
Summary of the method: (§1)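 Eight- or eleven-point concentration series, 48 h treatment at 37 degrees C in growth media; readout CellTiter-Glo luminescence. Potency and efficacy were taken from the concentration-response curves.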

[4] = qHTS of pediatric cancer cell lines to identify multiple opportunities for drug repurposing: Primary screen for SJ-GBM2 cells (AID 1347091); further: potency means the concentration at half of the fitted maximal effect
Summary of the method: as §1

[5] = qHTS of pediatric cancer cell lines to identify multiple opportunities for drug repurposing: Primary screen for SK-N-MC cells (AID 1347093); further: potency means the concentration at half of the fitted maximal effect
Summary of the method: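 Metabolically active cells were quantified by ATP-dependent luminescence (CellTiter-Glo, 15 min at room temperature) following 48 h treatment. Cells had been plated at 500-1,000 per well and settled for 5 h beforehand.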

[6] = qHTS of pediatric cancer cell lines to identify multiple opportunities for drug repurposing: Primary screen for BT-37 cells (AID 1347094); further: potency means the concentration at half of the fitted maximal effect
Summary of the method: (§2)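 Following a 5-hour attachment period, cells at 500-1,000/well received compounds and were cultured for 48 hours. CellTiter-Glo was added and luminescence read to estimate viable, metabolically active cells.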

[7] = qHTS of pediatric cancer cell lines to identify multiple opportunities for drug repurposing: Primary screen for U-2 OS cells (AID 1347096); further: nearly all actives have a fitted effect of over 50% in size
Summary of the method: (§3)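 Cells (500-1,000/well) in growth media were settled 5 h at 37 degrees C, then given compounds for 48 h. Viability was read as CellTiter-Glo luminescence. Primary runs used MIPE at 11 points (0.78 nM-46 µM) and NPC at 8 points (0.59 nM-46 µM); follow-ups used 11 points.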

[8] = qHTS of pediatric cancer cell lines to identify multiple opportunities for drug repurposing: Primary screen for Saos-2 cells (AID 1347097); further: nearly all actives have a fitted effect of over 40% in size; further: potency means the concentration at half of the fitted maximal effect
Summary of the method: as §2

[9] = qHTS of pediatric cancer cell lines to identify multiple opportunities for drug repurposing: Primary screen for SK-N-SH cells (AID 1347098); further: nearly all actives have a fitted effect of over 65% in size; further: potency means the concentration at half of the fitted maximal effect
Summary of the method: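 Cells (500-1,000/well) rested 5 h, then received compounds for 48 h; metabolically active cells were measured by CellTiter-Glo luminescence. Final concentrations spanned up to 46 µM (MIPE, 11-point) or 0.59 nM-46 µM (NPC, 8-point) in primary screens, 11-point in follow-ups.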

[10] = qHTS of pediatric cancer cell lines to identify multiple opportunities for drug repurposing: Primary screen for NB1643 cells (AID 1347099); further: nearly all actives have a fitted effect of over 50% in size; further: potency means the concentration at half of the fitted maximal effect
Summary of the method: as §2

[11] = qHTS of pediatric cancer cell lines to identify multiple opportunities for drug repurposing: Primary screen for LAN-5 cells (AID 1347100); further: potency means the concentration at half of the fitted maximal effect
Summary of the method: as §3

[12] = qHTS of pediatric cancer cell lines to identify multiple opportunities for drug repurposing: Primary screen for NB-EBc1 cells (AID 1347095); further: potency means the concentration at half of the fitted maximal effect
Summary of the method: as §2

[13] = qHTS of pediatric cancer cell lines to identify multiple opportunities for drug repurposing: Primary screen for A673 cells (AID 1347092); further: nearly all actives have a fitted effect of over 45% in size; further: potency means the concentration at half of the fitted maximal effect
Summary of the method: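 Titration-based qHTS on A673 cells: MIPE compounds spanned 11 points (0.78 nM to 46 µM final), NPC compounds 8 points (0.59 nM to 46 µM final). Viability after 48 h was measured by ATP luminescence.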

## CC(C)CC(=O)N[C@H](C(=O)N[C@H](C(=O)N[C@@H](CC(C)C)[C@@H](O)CC(=O)N[C@@H](C)C(=O)N[C@@H](CC(C)C)[C@@H](O)CC(=O)O)C(C)C)C(C)C (Isovaleryl-VV[Sta]A[Sta]-OH)
[1]
  Potency: inactive
[2]
  Potency: inactive
[3]
  Potency: inactive
[4]
  Potency: inactive
[5]
  Potency: inactive
[6]
  Potency: inactive
[7]
  Potency: inactive
[8]
  Potency: inactive
[9]
  Potency: inactive
[10]
  Potency: inactive
[11]
  Potency: inactive

## Cc1cc(C2CCCCC2)n(O)c(=O)c1
[1]
  Potency: inactive and 6.62 µM (active)
[2]
  Potency: 7.45 µM (active)
[3]
  Potency: 10.6 µM (active)
[5]
  Potency: 750 nM (active) and 1.18 µM (active)
[6]
  Potency: 3.09 µM (active)
[12]
  Potency: 7.43 µM (active)
[7]
  Potency: inactive
[8]
  Potency: 21.1 µM (active)
[9]
  Potency: 1.09 µM (active)
[10]
  Potency: 11.9 µM (active) and 20.9 µM (active)
[11]
  Potency: 7.43 µM (active)

## Cc1ccc(C(=O)c2cc(O)c(O)c([N+](=O)[O-])c2)cc1
[1]
  Potency: inactive
[2]
  Potency: inactive
[3]
  Potency: inactive
[13]
  Potency: 11.8 µM (active)
[5]
  Potency: 23.7 µM (active) and 18.7 µM (active)
[7]
  Potency: inactive
[9]
  Potency: inactive
[10]
  Potency: inactive

## Nc1ccc(S(N)(=O)=O)cc1
[1]
  Potency: inactive
[2]
  Potency: inactive
[3]
  Potency: inactive
[13]
  Potency: inactive
[5]
  Potency: inactive
[6]
  Potency: inactive
[12]
  Potency: inactive
[7]
  Potency: inactive
[8]
  Potency: inactive
[9]
  Potency: inactive
[10]
  Potency: inactive
[11]
  Potency: inactive

## CCOC(=O)C1=C[C@@H](OC(CC)CC)[C@H](NC(C)=O)[C@@H](N)C1
[1]
  Potency: inactive
[2]
  Potency: inactive
[3]
  Potency: inactive
[13]
  Potency: inactive
[6]
  Potency: inactive
[7]
  Potency: inactive
[8]
  Potency: inactive
[9]
  Potency: inactive
[10]
  Potency: inactive
[11]
  Potency: inactive

## Cc1cccc(C)c1OCC(=O)N[C@@H](Cc1ccccc1)[C@@H](O)C[C@H](Cc1ccccc1)NC(=O)[C@H](C(C)C)N1CCCNC1=O
[1]
  Potency: inactive
[2]
  Potency: inactive
[3]
  Potency: inactive
[13]
  Potency: 23.5 µM (active)
[5]
  Potency: 29.6 µM (active)
[7]
  Potency: inactive
[10]
  Potency: 20.9 µM (active)

## CCOC(=O)c1c(C)n(C)c2ccc(O)cc12
[1]
  Potency: inactive
[2]
  Potency: inactive
[3]
  Potency: inactive
[4]
  Potency: inactive
[5]
  Potency: inactive
[6]
  Potency: inactive
[12]
  Potency: inactive
[8]
  Potency: inactive
[9]
  Potency: inactive
[10]
  Potency: inactive

## CC[C@]1(O)C[C@H]2CN(CCc3c([nH]c4ccccc34)[C@@](C(=O)OC)(c3cc4c(cc3OC)N(C=O)[C@H]3[C@@](O)(C(=O)OC)[C@H](OC(C)=O)[C@]5(CC)C=CCN6CC[C@]43[C@@H]65)C2)C1
[1]
  Potency: 1.18 µM (active) and inactive
[2]
  Potency: 33 nM (active) and 83.6 nM (active)
[3]
  Potency: 59 nM (active) and 26.6 nM (active)
[13]
  Potency: 4.7 nM (active) and 5.3 nM (active)
[5]
  Potency: 11.8 nM (active) and 6.7 nM (active)
[6]
  Potency: 21.7 nM (active) and 17.4 nM (active)
[8]
  Potency: 0.0235 µM (active)

## C[C@H](Cn1cnc2c(N)ncnc21)OCP(=O)(O)O
[1]
  Potency: inactive
[2]
  Potency: inactive
[3]
  Potency: inactive
[6]
  Potency: inactive
[12]
  Potency: inactive
[8]
  Potency: inactive
[10]
  Potency: inactive

## Cc1ccc(NC(=O)c2ccc(CN3CCN(C)CC3)cc2)cc1Nc1nccc(-c2cccnc2)n1
[1]
  Potency: inactive
[2]
  Potency: inactive
[3]
  Potency: inactive
[4]
  Potency: inactive
[5]
  Potency: inactive
[6]
  Potency: inactive
[12]
  Potency: inactive
[8]
  Potency: inactive
[9]
  Potency: 34.4 µM (active)
[10]
  Potency: inactive
[11]
  Potency: inactive

## CCc1nc(N)nc(N)c1-c1ccc(Cl)cc1
[1]
  Potency: 9.35 µM (active)
[2]
  Potency: 3.74 µM (active) and 11.7 µM (active)
[3]
  Potency: 5.31 µM (active) and 18.7 µM (active)
[4]
  Potency: 2.66 µM (active) and 4.18 µM (active)
[5]
  Potency: 668 nM (active) and 1.18 µM (active)
[6]
  Potency: 6.92 µM (active)
[8]
  Potency: inactive
[9]
  Potency: inactive
[10]
  Potency: inactive

## CCCCN(CCCC)CCC(O)c1cc2c(Cl)cc(Cl)cc2c2cc(C(F)(F)F)ccc12 (centres undefined)
[1]
  Potency: inactive
[2]
  Potency: inactive
[3]
  Potency: inactive
[5]
  Potency: 11.9 µM (active) and 33.2 µM (active)
[9]
  Potency: inactive
[10]
  Potency: inactive

## COC(=O)N[C@H](C(=O)N[C@@H](Cc1ccccc1)[C@@H](O)CN(Cc1ccc(-c2ccccn2)cc1)NC(=O)[C@@H](NC(=O)OC)C(C)(C)C)C(C)(C)C
[1]
  Potency: inactive
[2]
  Potency: inactive
[3]
  Potency: inactive
[13]
  Potency: inactive
[5]
  Potency: inactive
[6]
  Potency: inactive
[8]
  Potency: inactive
[9]
  Potency: inactive
[10]
  Potency: inactive

## CC(C)c1nc(CN(C)C(=O)N[C@H](C(=O)N[C@@H](Cc2ccccc2)C[C@H](O)[C@H](Cc2ccccc2)NC(=O)OCc2cncs2)C(C)C)cs1
[1]
  Potency: inactive
[2]
  Potency: inactive
[3]
  Potency: inactive
[5]
  Potency: 10.5 µM (active)
[6]
  Potency: inactive
[12]
  Potency: 23.7 µM (active)
[7]
  Potency: inactive
[8]
  Potency: inactive

## Cc1nc2n(c(=O)c1CCN1CCC(c3noc4cc(F)ccc34)CC1)CCCC2
[1]
  Potency: inactive
[2]
  Potency: inactive
[3]
  Potency: inactive
[13]
  Potency: inactive
[5]
  Potency: inactive
[6]
  Potency: inactive
[12]
  Potency: inactive
[7]
  Potency: inactive
[8]
  Potency: inactive
[9]
  Potency: inactive
[10]
  Potency: inactive
[11]
  Potency: inactive

## CCN(CC)CCOc1ccc(Cc2ccccc2)cc1
[1]
  Potency: inactive
[3]
  Potency: inactive
[5]
  Potency: inactive
[12]
  Potency: inactive
[8]
  Potency: inactive
[10]
  Potency: inactive

## O=C(O)c1cc(=O)c2c(OCC(O)COc3cccc4oc(C(=O)O)cc(=O)c34)cccc2o1
[1]
  Potency: inactive
[3]
  Potency: inactive
[13]
  Potency: inactive
[5]
  Potency: inactive
[6]
  Potency: inactive
[12]
  Potency: inactive
[7]
  Potency: inactive
[8]
  Potency: inactive
[9]
  Potency: inactive
[10]
  Potency: inactive
[11]
  Potency: inactive

## COC1=C(OC)C(=O)C(CCCCCCCCCCO)=C(C)C1=O
[1]
  Potency: inactive
[4]
  Potency: inactive
[13]
  Potency: 26.6 µM (active) and 23.5 µM (active)
[5]
  Potency: inactive
[6]
  Potency: inactive
[7]
  Potency: inactive
[8]
  Potency: inactive
[9]
  Potency: inactive
[10]
  Potency: inactive

— PubChem BioAssay (NCATS)
